Data reported in PubChem BioAssay AID504374 (National Center for Advancing Translational Sciences (NCATS), 2011).
About 100 (6.7%) of roughly 1,500 compounds were called active. About 7% were inconclusive and are not listed. The sample holds actives, similar compounds and a random draw of the others, so the mix is not that of the screen. Calls follow the shape of the dose curve; as a rule, active = well fitted inhibition curve with a large enough effect; inconclusive = small, poorly fitted or top-dose-only effect, or effect the other way; inactive = flat fitted curve, though single readings scatter.

Target: Runt-related transcription factor 1 (Homo sapiens) + Core-binding factor subunit beta (Homo sapiens) (UniProt Q01196+Q13951)
Sequence (Q01196 whole entry, looked up): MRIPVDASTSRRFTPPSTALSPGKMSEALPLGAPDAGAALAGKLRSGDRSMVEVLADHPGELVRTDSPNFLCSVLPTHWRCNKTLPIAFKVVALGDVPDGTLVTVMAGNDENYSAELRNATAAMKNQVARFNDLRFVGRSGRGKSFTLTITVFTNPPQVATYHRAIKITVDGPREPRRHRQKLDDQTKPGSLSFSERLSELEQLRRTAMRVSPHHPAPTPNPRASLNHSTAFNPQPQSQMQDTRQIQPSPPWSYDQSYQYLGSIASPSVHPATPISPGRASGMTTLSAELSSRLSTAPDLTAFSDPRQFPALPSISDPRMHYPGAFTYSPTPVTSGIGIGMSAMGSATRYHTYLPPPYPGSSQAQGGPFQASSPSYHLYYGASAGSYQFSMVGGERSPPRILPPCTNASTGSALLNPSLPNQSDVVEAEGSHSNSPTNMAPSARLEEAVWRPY
Sequence (Q13951 whole entry, looked up): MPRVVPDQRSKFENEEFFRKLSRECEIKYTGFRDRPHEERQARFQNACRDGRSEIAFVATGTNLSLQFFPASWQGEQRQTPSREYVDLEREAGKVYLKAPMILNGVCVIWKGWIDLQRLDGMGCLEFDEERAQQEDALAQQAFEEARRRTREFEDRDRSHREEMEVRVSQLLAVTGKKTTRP
Assay: qHTS Assay for Compounds Blocking the Interaction Between CBF-beta and RUNX1 for the Treatment of Acute Myeloid Leukemia: Hit Validation; also: nearly all actives have a fitted effect of over 60% in size
Settings: AlphaScreen CBFb-His/RUNX1-biotin binding; series mostly up to 59.8 µM; activity, negative = inhibition: at the top concentration
Outline: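 Compounds were added to a premixed CBF-beta-His/RUNX1-biotin complex (30 nM each, 20 min) for 15 min. Nickel and streptavidin AlphaScreen beads followed for 90 min at room temperature, with emission at 440 nm […].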
% is scaled to controls: 0 for no effect and ±100 for the full control effect; potency is read from the fitted curve at half-maximal effect.

Row | Compound | activity, negative = inhibition | Potency
1 | NCCc1ccc(O)c(O)c1 | -10.7% (inactive) | –
2 | Cc1cccc(C(=O)N/C(=C\c2ccc(C)o2)C(=O)O)c1 | -12.8% (inactive) | –
3 | C=C(C)C(=O)Nc1cccnc1Oc1ccc(F)cc1F | -0.381% (inactive) | –
4 | Cc1onc(-c2c(F)cccc2Cl)c1C(=O)N1CCSCC1 | -1.82% (inactive) | –
5 | Cc1ccc(C)c(C(=O)CCC(=O)O)c1 | -2.23% (inactive) | –
6 | O=c1[nH]nc(N/N=C/c2ccc(Cl)cc2Cl)c(=O)[nH]1 | -5.54% (inactive) | –
7 | c1ccc(-n2ncc3cccnc32)cc1 | 8.29% (inactive) | –
8 | Cc1ccc(CN(C(=O)c2cc(=O)c3cc(C)cc(C)c3o2)C2CCS(=O)(=O)C2)cc1 (stereo not drawn) | 4.59% (inactive) | –
9 | Oc1ccc(NC(=S)Nc2ccccc2)cc1 | -3.44% (inactive) | –
10 | CCN(CC)CCN1C(=O)C(=O)/C(=C(/O)c2ccc3c(c2)CC(C)O3)C1c1ccc(OC)cc1 (stereo not drawn) | -3.3% (inactive) | –
11 | CCOc1ccc(Nc2c3ccccc3nc3ccccc23)cc1 | -13% (inactive) | –
12 | COc1ccc2[nH]c(=O)c(CN(C(=O)c3cccnc3)c3ccc(C)cc3C)cc2c1 | -3.33% (inactive) | –
13 | Cc1ccc(C)c(N2CCN(c3ccncc3N)CC2)c1 | -11.1% (inactive) | –
14 | Cc1cccc(CC(=O)c2c[nH]c3ccccc23)c1 | -8.61% (inactive) | –
15 | COc1ccc(Oc2nc(-c3ccccn3)ncc2OC)cc1 | – | 12.6 µM (active)
16 | O=C(NN1C(=O)CSC1=S)C(=O)NN1C(=O)CSC1=S | – | 8.91 µM (active)
17 | Nc1nc(Nc2ccccc2)nc(NCCO)c1[N+](=O)[O-] | -6.03% (inactive) | –
18 | CC(C)(C)S(=O)(=O)/C(C#N)=C/Nc1ccccn1 | -2.32% (inactive) | –
19 | CC1CN(S(=O)(=O)c2cccc(C(F)(F)F)c2)CC(C)O1 (stereo not drawn) | -0.629% (inactive) | –
20 | O=S(=O)(Nc1nc(SCc2ccc(Cl)cc2)n[nH]1)c1ccccc1 | -15.9% (inactive) | –
21 | Nc1nc(CCl)nc(Nc2ccc3ccccc3c2)n1 | 3.21% (inactive) | –

Row | Compound | activity, negative = inhibition | Potency
22 | O=C(CN1CCN(C(c2ccccc2)c2ccccc2)CC1)N1N=CCC1c1ccccc1 (stereo not drawn) | -5.94% (inactive) | –
23 | NC(=O)c1cccnc1Oc1ccc(Cl)cc1 | -13% (inactive) | –
24 | Nc1ccc(C(=O)C(=O)c2ccc(N)cc2)cc1 | 4.27% (inactive) | –
25 | O=C(O)c1cc2ccccc2cc1Nc1ccccc1 | -13.1% (inactive) | –
26 | COc1ccc(C(=O)NC(=S)Nc2ccc(CN3CCOCC3)cc2)cc1 | -11.1% (inactive) | –
27 | CN(C)c1nc(-c2ccccn2)nnc1-c1ccccc1 | – | 1.41 µM (active)
28 | CCn1c(NC(=O)c2ccccc2F)c(-c2cccs2)c(=O)c2ccccc21 | -8% (inactive) | –
29 | COc1ccccc1C1CCN(C(=O)c2cccs2)CC1 | 1.84% (inactive) | –
30 | Cc1ccc2[nH]cc(CCNC(=O)/C=C/c3ccco3)c2c1 | -14.3% (inactive) | –
31 | O=c1cc2c(=O)oc3cc(O)c(O)oc3c2c(O)c1O | – | 0.447 µM (active)
32 | O=[N+]([O-])c1ccc(O)c(/C=N/NC2=NS(=O)(=O)c3ccccc32)c1 | – | 2.82 µM (active)
33 | O=[N+]([O-])c1cc2c(cc1/C=N/n1c(-c3ccccn3)n[nH]c1=S)OCO2 | – | 10 µM (active)
34 | COc1ccccc1NC(=O)Nc1sccc1-c1nc2ccccc2s1 | -17.1% (inactive) | –
35 | COc1ccccc1CC(=O)Nc1cccc(C(=O)Nc2nccs2)c1 | -6.81% (inactive) | –
36 | CC(=O)Oc1cc2cccc(OC(C)=O)c(=O)c2c(OC(C)=O)c1OC(C)=O | – | 1.12 µM (active)
37 | CNC(=O)Nc1cc(NC(=O)NC)cc(C(F)(F)F)c1 | -3.15% (inactive) | –
38 | CCOC(=O)c1nnn2c1nc(N1CCN(C)CC1)c1ccccc12 | -4.29% (inactive) | –
39 | CCCOc1ccc(CSC(=N)N)cc1C(=O)OC | -9.01% (inactive) | –
40 | COc1ccc(/C(C)=N/NC(=O)Cn2nc([N+](=O)[O-])cc2C)cc1 | -7.96% (inactive) | –
41 | Cc1ccn(C)c(=N)c1 | -1.05% (inactive) | –
42 | CC1=NNC(=O)C1Cc1ccc(F)cc1 (stereo not drawn) | -5.63% (inactive) | –

Row | Compound | activity, negative = inhibition | Potency
43 | CC(C)(C)c1ccc(NC(=O)c2ccsc2)cc1 | 6.68% (inactive) | –
44 | COc1cccc(C2Oc3ccccc3C3CC(c4cccs4)=NN32)c1 (stereo not drawn) | 4.22% (inactive) | –
45 | COc1ccccc1/C=C/C=N/n1c(-c2ccccn2)n[nH]c1=S | – | 11.2 µM (active)
46 | Cc1cc(=O)cc2oc3cc(N)c(-c4c(C)cc(O)cc4O)c(C)c3nc1-2 | – | 8.88 µM (active)
47 | CCOc1ccc(Nc2nc(N)nc(CSC(=S)N3CCOCC3)n2)cc1 | -12.1% (inactive) | –
48 | CC(C)(C)OC(=O)N1CCCN(C(=O)Nc2ccccc2)CC1 | 0.141% (inactive) | –
49 | COC(=O)c1cccnc1Oc1ccccc1 | -13.6% (inactive) | –
50 | Cc1ccnn1CC(=O)N/N=C/c1cn[nH]c1-c1ccc(F)cc1 | -5.89% (inactive) | –
51 | NNC(=O)c1ccc(COCC(F)(F)C(F)F)cc1 | -1.86% (inactive) | –
52 | Nc1nc(-c2ccccc2)c(N=Nc2ccc(Cl)cc2)s1 | – | 13.7 µM (active)
53 | Nc1ccc(N)c(C(=O)O)c1 | – | 0.794 µM (active)
54 | COc1ccc(NC(=O)CCC(=O)N/N=C/c2ccncc2)cc1 | 4.92% (inactive) | –
55 | c1ccc2sc(SCSc3nc4ccccc4s3)nc2c1 | -3.42% (inactive) | –
56 | CCCCC1C2C(=O)N(c3ccc(C)cc3)C(=O)C2ON1c1ccccc1 (stereo not drawn) | -2.92% (inactive) | –
57 | O=S(=O)(Nc1cccc(CCc2ccccn2)c1)c1cc(Cl)ccc1Cl | -7.59% (inactive) | –
58 | CCc1ccccc1NC(=S)N(CCN(C)C)C(C)c1ccccn1 (stereo not drawn) | – | 6.12 µM (active)
59 | CC1=CC(=O)CC(C)(C)C1(O)/C=C/C(C)=C/C(=O)O (stereo not drawn) | -3.77% (inactive) | –
60 | CCNC(=S)N1N=C2c3ccccc3CCC2C1c1ccc(F)cc1 (stereo not drawn) | 7.45% (inactive) | –
61 | COC(=O)/C=C(\C)N=Nc1c(O)[nH]c2ccccc12 | -4.81% (inactive) | –
62 | O=C(/C=C/c1ccccc1)c1c[nH]c2ccccc12 | -1.47% (inactive) | –
63 | COc1ccc(-c2nnsc2N2C(=O)c3ccccc3C2=O)cc1 | -3.86% (inactive) | –
